Four compounds from PubChem BioAssay (EPA / NIEHS) can be followed below.

The structures appear in SMILES notation. The source made the active and inactive calls. How the source made its calls: active means hit-call score of the fitted dose curve at least 0.9, where 1 is the maximum; inactive means score below 0.9.

A short description of assay [1]: ATG_E_Box_CIS: Attagene CIS-FACTORIAL HepG2 Assay for human Enhancer Box (E-box) (AID 2282936). The settings on record: HepG2 E-box cis-reporter transcription, actives raise or lower the signal. The essentials:
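DMSO served as negative control and baseline for bidirectional fitting. Human hepatoma HepG2 cells, transiently transfected with cis-reporter constructs, were dosed 24 h; reporter mRNA read by RT-PCR and capillary electrophoresis.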

Assay [2] is described as follows: ATG_M_61_CIS: Attagene CIS-FACTORIAL HepG2 Assay for M61 Transcription Factor (Internal Marker) (AID 2282937). The settings on record: HepG2 Attagene CIS-FACTORIAL M61 internal marker reporter; actives raise or lower the signal. In a few lines: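 HepG2 cells transiently transfected with cis-element-driven multiple reporter transcription units, dosed for 24 h. Reporter mRNA measured by RT-PCR, 6-FAM primer-extension labelling, HpaI digestion and capillary electrophoresis; bidirectional fit versus DMSO baseline.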

Assay [3] can be described thus: ATG_EGR_CIS: Attagene CIS-FACTORIAL HepG2 Assay for human Early Growth Response 1 (EGR1) (AID 2282938). The settings on record: HepG2 Attagene CIS-FACTORIAL EGR reporter mRNA; actives raise or lower the signal. In a few lines:
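HepG2 cells transiently transfected with cis-promoter-driven multiplexed reporter transcription units; reporter mRNA measured 24 h after compound dosing by RT-PCR, 6-FAM primer extension, HpaI digestion and capillary electrophoresis. Bidirectional fit versus DMSO baseline.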

Assay [4] is described as follows: ATG_M_19_CIS: Attagene CIS-FACTORIAL HepG2 Assay for M19 Transcription Factor (Internal Marker) (AID 2282939). The settings on record: HepG2 Attagene CIS-FACTORIAL M19 internal marker reporter; actives raise or lower the signal. In a few lines: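 Chemical-treated HepG2 (24 h) with MRTU constructs; reporter transcripts detected by fluorescent RT-PCR fragment analysis on capillary electrophoresis. Internal background marker, DMSO as baseline.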

Assay [5] is described as follows: ATG_ERE_CIS: Attagene CIS-FACTORIAL HepG2 Assay for Estrogen Response Element (ERE) (AID 2282940). The settings on record: HepG2 ERE cis-reporter, Attagene RNA transcript; actives raise or lower the signal. The essentials: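 Human liver cells (HepG2) bearing transiently transfected, promoter-regulated reporter units were exposed 24 h. Reporter mRNA induction was detected by capillary electrophoresis of labelled RT-PCR products and fitted bidirectionally to DMSO.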

Assay [6] is described as follows: ATG_Ets_CIS: Attagene CIS-FACTORIAL HepG2 Assay for human Erythroblast Transformation Specific (ETS) (AID 2282941). The settings on record: HepG2 ETS cis-reporter transcription, actives raise or lower the signal. In a few lines:
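Steps: transfect HepG2 with multiple reporter units; treat compound 24 h; isolate RNA, DNase-treat, reverse-transcribe; PCR-amplify, label with 6-FAM, digest with HpaI; separate by capillary electrophoresis. Activity fitted both directions versus DMSO.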

Assay [7] has as its target Hepatocyte nuclear factor 3-beta (Homo sapiens) (UniProt Q9Y261). The assay can be described thus: ATG_FoxA2_CIS: Attagene CIS-FACTORIAL HepG2 Assay for human Forkhead box A2 (FOXA2) (AID 2282942). The settings on record: HepG2 cis-reporter transcription factor activity, 24 h; actives raise or lower the signal. The essentials: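 HepG2 cells transiently transfected with multiple cis-regulated reporter transcription units, dosed for 24 h. Reporter mRNA measured by RT-PCR, 6-FAM labelling, HpaI digestion and capillary electrophoresis; bidirectional fitting against DMSO baseline.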

Assay [8] is described as follows: ATG_FoxO_CIS: Attagene CIS-FACTORIAL HepG2 Assay for human Forkhead box O (FoxO) (AID 2282943). The settings on record: HepG2 Attagene cis-reporter, FoxO element, mRNA; actives raise or lower the signal. The essentials: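 HepG2, transient MRTU transfection (cis element, endogenous TFs). Dose 24 h. TriZol RNA → oligo(dT) RT → PCR → 6-FAM primer extension → HpaI cut → CE. Gain/loss vs DMSO.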

The nature of assay [9]: ATG_GATA_CIS: Attagene CIS-FACTORIAL HepG2 Assay for human GATA Binding Protein (AID 2282944). The settings on record: HepG2 GATA cis-element reporter, Attagene multiplex mRNA; actives raise or lower the signal. In a few lines: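 Transfected cis-reporter HepG2 cells were treated with chemicals for 24 hours. Total RNA was then converted to cDNA, amplified with reporter-specific primers and analysed by fluorescent capillary electrophoresis, using DMSO-treated wells as baseline.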

A short description of assay [10]: ATG_GLI_CIS: Attagene CIS-FACTORIAL HepG2 Assay for human Zinc Finger Protein GLI1 (AID 2282945). The settings on record: HepG2, Attagene cis-factorial reporter mRNA, GLI element; actives raise or lower the signal. The essentials:
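Bidirectional curve fits relative to DMSO, using reporter mRNA levels from RT-PCR plus capillary electrophoresis. Cells were HepG2 transiently carrying cis-regulated reporter constructs, harvested 24 h after dosing.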

Assay [11] in a line: ATG_GRE_CIS: Attagene CIS-FACTORIAL HepG2 Assay for human Glucocorticoid Response Elements (GRE) (AID 2282947). The settings on record: HepG2 GRE cis-reporter, Attagene multiplex mRNA; actives raise or lower the signal. The essentials: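 Assay uses human hepatoma HepG2 cells transfected with cis-promoter reporter units, exposed 24 h. mRNA from reporters detected by RT-PCR plus capillary electrophoresis; DMSO serves as negative control and baseline.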

A short description of assay [12]: ATG_ISRE_CIS: Attagene CIS-FACTORIAL HepG2 Assay for human Interferon Regulatory Factor 1 (IRF1) binding to an Interferon-Stimulated Response Element (ISRE) (AID 2282948). The settings on record: HepG2 ISRE cis-reporter (Attagene), mRNA transcription readout; actives raise or lower the signal. The essentials: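 Transfected HepG2 (multiple reporter transcription units, cis elements) dosed 24 h. RNA → oligo(dT) RT → PCR → 6-FAM primer extension → HpaI → CE. DMSO = negative control/baseline.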

Assay [13] in a line: ATG_M_32_CIS: Attagene CIS-FACTORIAL HepG2 Assay for M32 Transcription Factor (Internal Marker) (AID 2282949).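 Further: background control marker of the multiplexed CIS panel rather than a real target.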 The settings on record: HepG2 Attagene cis-factorial M32 reporter, mRNA; actives raise or lower the signal. The essentials: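 Internal background marker read-out: RT-PCR/capillary electrophoresis fluorescence of reporter transcripts from transiently transfected HepG2 cells after 24 h chemical exposure. Activity fitted bidirectionally relative to DMSO negative control.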

A short description of assay [14]: ATG_M_06_CIS: Attagene CIS-FACTORIAL HepG2 Assay for M06 Transcription Factor (Internal Marker) (AID 2282950). The settings on record: HepG2 Attagene CIS-FACTORIAL M06 internal marker reporter; actives raise or lower the signal. The essentials: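 Cells (HepG2, transiently carrying cis-driven reporter units) receive chemical for 24 h before RNA isolation. Reporter cDNA is PCR-amplified, FAM-labelled by primer extension, HpaI-digested and sized on a capillary analyser.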

In assay [15] the target is Hypoxia-inducible factor 1-alpha (Homo sapiens) (UniProt Q16665). The assay can be described thus: ATG_HIF1a_CIS: Attagene CIS-FACTORIAL HepG2 Assay for human Hypoxia Inducible Factor 1 (HIF1A) (AID 2282951). The settings on record: HepG2 Attagene cis-factorial HIF1a reporter transcription; actives raise or lower the signal. In a few lines:
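HepG2 cells transiently transfected with multiplexed cis-promoter reporter units; reporter mRNA read 24 h after dosing by RT-PCR, 6-FAM primer-extension labelling, HpaI digestion and capillary electrophoresis. Bidirectional fit versus DMSO baseline.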

The target of assay [16] is Hepatocyte nuclear factor 6 (Homo sapiens) (UniProt Q9UBC0). Kind of assay: ATG_HNF6_CIS: Attagene CIS-FACTORIAL HepG2 Assay for human Hepatocyte Nuclear Factor 6 (HNF6) (AID 2282952). The settings on record: HepG2 Attagene cis-factorial HNF6 reporter transcription; actives raise or lower the signal. The essentials:
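Cells are HepG2 carrying transiently transfected cis-promoter reporter units. Treatment lasts 24 h, after which reporter transcripts are reverse-transcribed, amplified, FAM-labelled and sized by capillary electrophoresis. DMSO serves as baseline.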

In assay [17] the target is Heat shock factor protein 1 (Homo sapiens) (UniProt Q00613). The assay can be described thus: ATG_HSE_CIS: Attagene CIS-FACTORIAL HepG2 Assay for human Heat Shock Transcription Factor 1 (HSE) (AID 2282953). The settings on record: HepG2 HSE cis-reporter, Attagene RNA transcription; actives raise or lower the signal. In a few lines: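 Liver-derived HepG2 cells carry transiently introduced multiple reporter units governed by cis promoters. Reporter RNA measured 24 h post-dose through reverse transcription, PCR amplification, fluorescent labelling and capillary electrophoresis, normalised to DMSO.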
Sequence of Heat shock factor protein 1 (Homo sapiens) (Q00613 whole entry, looked up): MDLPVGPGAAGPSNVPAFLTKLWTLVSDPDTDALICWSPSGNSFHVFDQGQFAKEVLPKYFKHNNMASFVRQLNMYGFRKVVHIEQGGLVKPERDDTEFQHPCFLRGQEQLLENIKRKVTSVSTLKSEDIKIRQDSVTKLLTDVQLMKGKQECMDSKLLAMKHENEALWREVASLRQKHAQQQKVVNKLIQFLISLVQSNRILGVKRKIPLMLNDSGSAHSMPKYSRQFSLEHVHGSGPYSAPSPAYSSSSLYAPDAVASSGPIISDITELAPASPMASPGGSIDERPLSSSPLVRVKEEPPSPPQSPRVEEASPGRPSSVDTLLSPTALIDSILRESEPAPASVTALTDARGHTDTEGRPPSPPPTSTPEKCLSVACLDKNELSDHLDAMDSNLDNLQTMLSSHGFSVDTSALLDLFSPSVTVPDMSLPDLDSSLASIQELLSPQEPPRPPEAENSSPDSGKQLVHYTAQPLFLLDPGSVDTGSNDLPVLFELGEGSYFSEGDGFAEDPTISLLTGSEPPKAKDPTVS

The nature of assay [18]: ATG_MRE_CIS: Attagene CIS-FACTORIAL HepG2 Assay for human Metal Responsive Element (MRE) (AID 2282954). The settings on record: HepG2 MRE cis-reporter transcription, Attagene multiplex; actives raise or lower the signal. The essentials:
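After a 24 h chemical exposure, transiently transfected HepG2 cells yield RNA whose reporter sequences are amplified, FAM-labelled and sized by capillary electrophoresis. Curves are fitted bidirectionally relative to DMSO.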

Assay [19] has as its target Bile acid receptor (Homo sapiens) (UniProt Q96RI1). The assay can be described thus: ATG_IR1_CIS: Attagene CIS-FACTORIAL HepG2 Assay for human Nuclear Receptor Subfamily 1 Group H Member 4 (NR1H4), IR1 submotif (AID 2282946). The settings on record: IR1 reporter transcription, actives raise or lower the signal. The essentials:
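Cells (human HepG2) carry transiently transfected cis-promoter reporter transcription units. Compounds are incubated 24 h, total RNA is reverse-transcribed and amplified, and labelled fragments are resolved by capillary electrophoresis. Curves use DMSO as baseline.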

The nature of assay [20]: ATG_PBREM_CIS: Attagene CIS-FACTORIAL HepG2 Assay for human Phenobarbital-responsive Enhancer Module (PBREM) (AID 2282955). The settings on record: HepG2 PBREM cis-reporter, Attagene multiplexed transcription; actives raise or lower the signal. The essentials: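 HepG2 cells transiently transfected with multiple cis-regulated reporter transcription units; endogenous factor activity at the PBREM element measured as reporter mRNA 24 h after dosing, via RT-PCR and capillary electrophoresis of fluorescent fragments; bidirectional fitting versus DMSO.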

Sequence of Hepatocyte nuclear factor 3-beta (Homo sapiens) (Q9Y261 whole entry, looked up): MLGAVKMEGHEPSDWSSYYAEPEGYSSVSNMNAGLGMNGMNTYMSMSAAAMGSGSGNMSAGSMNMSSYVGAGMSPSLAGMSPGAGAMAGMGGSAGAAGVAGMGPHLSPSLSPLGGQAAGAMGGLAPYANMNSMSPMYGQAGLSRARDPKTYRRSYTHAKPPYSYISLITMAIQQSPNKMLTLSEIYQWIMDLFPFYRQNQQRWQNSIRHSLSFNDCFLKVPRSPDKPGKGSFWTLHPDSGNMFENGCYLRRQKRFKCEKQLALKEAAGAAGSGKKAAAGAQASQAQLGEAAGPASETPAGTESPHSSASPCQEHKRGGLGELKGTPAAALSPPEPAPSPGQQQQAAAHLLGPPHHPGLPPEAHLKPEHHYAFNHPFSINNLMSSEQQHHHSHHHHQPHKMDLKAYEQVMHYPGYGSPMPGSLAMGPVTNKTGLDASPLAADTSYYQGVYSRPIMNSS
Sequence of Hypoxia-inducible factor 1-alpha (Homo sapiens) (Q16665 whole entry, looked up): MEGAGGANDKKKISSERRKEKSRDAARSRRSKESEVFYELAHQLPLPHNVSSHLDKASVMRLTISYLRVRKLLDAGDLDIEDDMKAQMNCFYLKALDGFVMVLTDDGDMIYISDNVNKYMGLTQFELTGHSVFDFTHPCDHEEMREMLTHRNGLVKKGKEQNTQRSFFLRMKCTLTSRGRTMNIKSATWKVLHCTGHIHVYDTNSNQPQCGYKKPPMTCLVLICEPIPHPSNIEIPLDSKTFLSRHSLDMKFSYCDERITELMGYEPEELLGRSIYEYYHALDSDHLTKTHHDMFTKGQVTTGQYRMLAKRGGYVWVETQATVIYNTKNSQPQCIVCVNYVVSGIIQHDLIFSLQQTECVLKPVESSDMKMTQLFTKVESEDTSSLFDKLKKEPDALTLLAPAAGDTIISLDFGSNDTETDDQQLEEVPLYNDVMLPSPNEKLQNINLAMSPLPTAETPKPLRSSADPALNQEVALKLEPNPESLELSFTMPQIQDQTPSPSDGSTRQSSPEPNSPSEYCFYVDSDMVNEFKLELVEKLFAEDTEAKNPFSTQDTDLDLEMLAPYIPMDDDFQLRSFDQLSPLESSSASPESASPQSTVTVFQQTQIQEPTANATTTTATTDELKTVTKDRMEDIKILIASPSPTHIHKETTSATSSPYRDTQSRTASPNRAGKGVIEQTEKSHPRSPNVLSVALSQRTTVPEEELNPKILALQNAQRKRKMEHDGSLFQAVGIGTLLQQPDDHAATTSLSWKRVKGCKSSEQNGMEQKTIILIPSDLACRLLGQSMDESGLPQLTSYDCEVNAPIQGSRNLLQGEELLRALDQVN
Sequence of Hepatocyte nuclear factor 6 (Homo sapiens) (Q9UBC0 whole entry, looked up): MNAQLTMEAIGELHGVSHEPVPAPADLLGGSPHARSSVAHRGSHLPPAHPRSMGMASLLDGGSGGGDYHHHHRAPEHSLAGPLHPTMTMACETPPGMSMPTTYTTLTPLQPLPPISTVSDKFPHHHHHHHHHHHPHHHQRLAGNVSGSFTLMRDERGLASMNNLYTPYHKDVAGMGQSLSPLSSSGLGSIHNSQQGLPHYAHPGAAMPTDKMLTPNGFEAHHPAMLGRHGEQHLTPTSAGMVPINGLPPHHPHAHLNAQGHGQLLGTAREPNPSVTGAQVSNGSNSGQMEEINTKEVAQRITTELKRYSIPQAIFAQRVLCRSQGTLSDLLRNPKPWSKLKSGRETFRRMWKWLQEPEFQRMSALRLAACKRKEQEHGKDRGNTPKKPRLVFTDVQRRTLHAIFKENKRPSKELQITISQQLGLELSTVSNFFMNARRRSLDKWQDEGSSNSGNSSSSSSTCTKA
Sequence of Bile acid receptor (Homo sapiens) (Q96RI1 whole entry, looked up, the tested form may be a part): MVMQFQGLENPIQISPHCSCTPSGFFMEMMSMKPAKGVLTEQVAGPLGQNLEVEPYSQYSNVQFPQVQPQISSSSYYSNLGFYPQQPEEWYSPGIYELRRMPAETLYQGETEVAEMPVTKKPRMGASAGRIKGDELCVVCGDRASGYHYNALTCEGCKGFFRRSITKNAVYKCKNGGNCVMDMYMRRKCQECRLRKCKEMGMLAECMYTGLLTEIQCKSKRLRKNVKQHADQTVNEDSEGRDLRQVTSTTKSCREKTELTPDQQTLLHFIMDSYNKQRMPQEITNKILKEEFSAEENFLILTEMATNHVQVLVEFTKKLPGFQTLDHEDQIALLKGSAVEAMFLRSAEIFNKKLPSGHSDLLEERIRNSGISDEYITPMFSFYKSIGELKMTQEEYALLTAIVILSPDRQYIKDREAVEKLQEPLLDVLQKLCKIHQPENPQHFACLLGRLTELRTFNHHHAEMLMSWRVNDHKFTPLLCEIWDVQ

Consider `c1c[nH]cn1`, for which the result in assay [1], in assay [2], in assay [3], in assay [4], in assay [5] and in assay [6] was inactive. Also, the compound was called inactive in assay [7], in assay [8], in assay [9], in assay [10], in [11] and in [12]. The outcome in assay [13], in [14], in [15], in assay [16], in assay [17] and in assay [18] was inactive.

For orientation: AC50 means the concentration at which the activity in the assay is half-maximal. Take `CC/C=C\C/C=C\C/C=C\CCCCCCCC(=O)O`: the AC50 in assay [1] is 100 µM (active); in assay [3], 103 µM (active); in assay [17], 188 µM (active); in assay [18] it was 140 µM (active). Also, the result in assay [2], in assay [4], in assay [5], in [6], in [7] and in assay [8] was inactive. The outcome in [9], in [10], in [19], in [13], in assay [14] and in [15] was inactive. The result in [16] and in assay [20] was inactive.

For `C=CC(C)(C)C`, the outcome in [1], in assay [2], in assay [3], in assay [4], in [5] and in assay [6] was inactive. The call in assay [7], in [8], in [9], in assay [10], in [11] and in [12] was inactive. Further, the call in assay [13], in assay [14], in assay [15], in assay [16], in assay [17] and in assay [18] was inactive.

On to `O=C1CCCCCN1SSN1CCCCCC1=O`, for which the half-maximal activity concentration (AC50) in assay [1] is 182 µM (active); in [3], 162 µM (active); in assay [10] it was 155 µM (active); in [12] it was 167 µM (active); in assay [17], 133 µM (active); in assay [18] it was 165 µM (active). Moreover, the result in [2], in assay [4], in [5], in assay [6], in [7] and in [8] was inactive. Besides, the call in assay [9], in assay [19], in assay [14], in assay [15], in assay [16] and in [20] was inactive.
